In PubChem BioAssay (EPA / NIEHS):
Values joined by “and” are separate entries in the source; they are usually repeats but may differ in a detail not shown here. Equal values may be shown once. Where a structure was tested more than once in an assay, its records may differ in their call. Active and inactive are the calls of the source. The calls were made as follows: active = hit-call score of the fitted dose curve at least 0.9, where 1 is the maximum; inactive = score below 0.9.

assay: ATG_E_Box_CIS: Attagene CIS-FACTORIAL HepG2 Assay for human Enhancer Box (E-box) (AID 2282936); conditions: HepG2 E-box cis-reporter transcription, actives raise or lower the signal
Description: ATG_CIS is a cell-based, multiplexed-readout assay that uses HepG2, a human liver cell line, with measurements taken at 24 hours after chemical dosing in a 24-well plate.ATG_E_Box_CIS is one of 52 assay component(s) measured or calculated from the ATG_CIS assay. It is designed to make measurements of mRNA induction, a form of inducible reporter, as detected with fluorescence intensity signals by Reverse transcription polymerase chain reaction (RT-PCR) and Capillary electrophoresis technology.Data from the assay component ATG_E_Box_CIS was analyzed into 1 assay endpoint. This assay endpoint, ATG_E_Box_CIS, was analyzed with bidirectional fitting relative to DMSO as the negative control and baseline of activity. Using a type of inducible reporter, measures of mRNA for gain or loss-of-signal activity can be used to understand the reporter gene at the transcription factor-level as they relate to the gene USF1. Furthermore, this assay endpoint can be referred to as a primary readout, because this assay has produced multiple assay endpoints where this one serves a reporter gene function. To generalize the intended target to other relatable targets, this assay endpoint is annotated to the dna binding intended target family, where the subfamily is basic helix-loop-helix protein.
Human liver HepG2 cells are transiently transfected with multiple reporter transcription units (MRTUs) in 6-well plates using FuGene 6 reagent (Roche; 3 ml FuGene/1 mg DNA). The MRTU constructs are regulated by a cis-regulating element (promoter). […] A major difference between the CIS and TRANS system is that in CIS activities of endogenous TFs are measured, whereas the TRANS assay evaluates changes in activities of exogenous, chimeric NR-Gal4 proteins. […] At the end of 24 hour incubation, total RNA was isolated using TriZol reagent (Invitrogen). The isolated RNA is then reverse-transcribed using oligo(dT) primer and Mo-MLV reverse transcriptase (Invitrogen) with DNAse I (Ambion) treatment for 30 min. The one-tenth of the produced cDNA was amplified by PCR using Taq DNA polymerase (Invitrogen) and two reporter sequence-specific primers. The PCR products were fluorescently labeled by primer extension with 6-arboxyfluorescein (6-FAM) 5'-labeled reporter sequence-specific primer (2 min at 95 C, 20 s at 68 C and 10 min at 72 C) and these products were digested with 5U of HpaI (New England Biolabs) for 2h at 37 C. The fragments were purified using Qiaquick PCR columns (Qiagen), analyzed on an ABI 3130xL genetic analyzer (Applied Biosystems) with peak positions identified by using a set of X-rhodamine (ROX)-labeled MapMarker1000 molecular weight standards (BioVentures). The raw capillary electrophoresis data was processed using Attagraph software (Attagene).

Row | Compound | outcome | AC50
1 | O=C(O)c1cccc(C(=O)O)n1 | inactive | 
2 | COC(=O)C(F)(F)C(F)(F)C(F)(F)C(F)(F)C(F)(F)F | inactive | 
3 | NS(=O)(=O)O | inactive | 
4 | O=C(c1ccccc1)c1ccccc1 | inactive | 
5 | CCO[Si](CCC1CCC2OC2C1)(OCC)OCC (stereo not given) | inactive | 
6 | O=C1OC(=O)C(F)(F)C1(F)F | inactive | 
7 | COC1=CC(=O)C[C@@H](C)[C@]12Oc1c(Cl)c(OC)cc(OC)c1C2=O | inactive | 
8 | CC(=O)Nc1ccc(O)cc1 | inactive | 
9 | CCCCCCOC(=O)c1ccc(O)cc1 |  | 51.6 µM (active)
10 | COc1ccccc1NC(=O)c1cc2ccccc2cc1O |  | 26.7 µM (active)
11 | FC(F)=C(F)C(F)(F)C(F)(F)C(F)(F)C(F)F | inactive | 
12 | C=CC(=O)OCCC(F)(F)C(F)(F)C(F)(F)C(F)(F)C(F)(F)C(F)(F)C(F)(F)C(F)(F)F | inactive | 
13 | CCc1cccc(CC)c1N(COC)C(=O)CS(=O)(=O)O | inactive | 
14 | Nc1ccn([C@@H]2O[C@H](CO)[C@@H](O)C2O)c(=O)n1 (stereo not given in full) | inactive | 
15 | CCC(=O)O | inactive | 
16 | CCCCCCCCCC=CCC1CC(=O)OC1=O (stereo not given) | inactive | 
17 | CC(C)[C@@H]1CC[C@@H](C)C[C@H]1O | inactive | 
18 | FC(OC(F)(F)C(F)(F)C(F)(F)F)C(F)(F)F (stereo not given) | inactive | 
19 | O=CC(F)(F)C(F)(F)C(F)(F)C(F)F | inactive | 

Row | Compound | outcome | AC50
20 | CCCCC(CC)C(=O)OCCOCCOCCOCCOC(=O)C(CC)CCCC (stereo not given) | inactive | 
21 | O=C1OC2(c3ccccc31)c1cc(I)c(O)c(I)c1Oc1c2cc(I)c(O)c1I | inactive | 34.6 µM (active)
22 | CCCCc1ccc2ccccc2c1S(=O)(=O)O | inactive | 
23 | FC(F)(F)C(F)(F)C(F)(F)C(F)(F)I | inactive | 
24 | CC(=O)Nc1ccc(S(N)(=O)=O)cc1 | inactive | 
25 | CCC(C)c1ccccc1O (stereo not given) | inactive | 
26 | O=C(NO)c1ccccc1 |  | 27.9 µM (active) [middle of 4 runs]
27 | CCCCCCCCC(C)=O | inactive | 
28 | CCCCCCCCCCCC(=O)NCCCN(C)C | inactive | 
29 | O=C(O)C(F)(F)OC(F)(F)C(F)(F)OC(F)(F)C(F)(F)OC(F)(F)C(F)(F)C(F)(F)C(F)(F)F | inactive | 89.1 µM (active)
30 | CN(C)c1ccc(C(=C2C=CC(=[N+](C)C)C=C2)c2ccccc2)cc1 |  | 3.63 µM (active) and 1.85 µM (active)
31 | Oc1cc2ccccc2cc1O | inactive | 
32 | CCCCCCCCCCCCCCCCCC[N+](C)(C)Cc1ccccc1 |  | 18.4 µM (active)
33 | O=C(O)CCC(F)(F)C(F)(F)C(F)(F)C(F)(F)C(F)(F)F | inactive | 
34 | Cc1[nH]nc2c1N=C(c1ccccc1Cl)c1cc([N+](=O)[O-])ccc1N2 | inactive | 
35 | CC1=NN(c2ccccc2)C(=O)C1 | inactive | 
36 | O=C(C=C(O)C(F)(F)F)C(F)(F)F | inactive | 
37 | O=c1cc(-c2ccccc2)oc2ccc3ccccc3c12 | inactive | 
38 | O=S(=O)(O)C(F)(F)C(F)(F)C(F)(F)C(F)(F)C(F)(F)C(F)(F)C(F)(F)C(F)(F)C(F)(F)C(F)(F)F | inactive | 
